Screening data (PubChem)
This is a sample that favours compounds with a hit; in the whole collection about 19% have one here.
SW480 rerep – induces DNA re-replication in SW480 colon adenocarcinoma cells. SW480 DNA re-replication, Hoechst DNA content imaging, 48 h. Potency, µM (doses to about 46.1 µM), for inactives: at the top dose re-replication activation, usual class: activators. 340,000 compounds, 1.8% hits. AID 624297; also: potency is read from the fitted curve at half-maximal effect; % of control where 0% means no effect; nearly all actives have a fitted effect of over 55% in size
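DNA re-replication was detected as more nuclei of elevated Hoechst intensity after 48 hr exposure to compound (23 nL pinned per well of 250 cells).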
TDP1 cell noCPT – qHTS for Inhibitors of human tyrosyl-DNA phosphodiesterase 1 (TDP1): qHTS in cells in absence of CPT; Potency, µM (highest dose often 46.2 µM), for inactives: at the highest dose activity change, negative = growth inhibition, actives largely listed as inhibitors; 420,000 compounds, 15% hits; DT40 Tdp1-/- hTDP1 cells, no CPT, ATP luminescence, 48 h; also: potency is read from the fitted curve at half-maximal effect; % is scaled to controls: 0 for no effect and ±100 for the full control effect; nearly all actives have a fitted effect of over 55% in size
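Growth of hTDP1-complemented DT40 Tdp1-knockout cells is measured by ATP luminescence after at least 48 hr compound exposure at 37 °C, with DMSO substituting for the 20 nM CPT used in the parallel screen.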
TDP1 cell CPT – DT40-hTDP1 cell growth loss with CPT | chicken DT40 Tdp1-/-;hTDP1 cells + 20 nM CPT, ATP luminescence, 48 h | Potency, µM (titrated, usually from 46.2 µM), for inactives: at the top dose activity change, negative = growth inhibition, hits mostly inhibitors | 420,000 compounds, 12% hits | AID 686979; also: potency is read from the fitted curve at half-maximal effect; % is scaled to controls: 0 for no effect and ±100 for the full control effect; nearly all actives have a fitted effect of over 55% in size
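Chicken DT40 Tdp1-/- cells stably complemented with human TDP1 were seeded at 400 cells/well in medium containing 20 nM camptothecin, exposed to pin-transferred compounds, and grown at 37 °C for at least 48 hr. Viability was read as ATP luminescence.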
BCR signal inh – inhibitors of chronic active B-cell receptor signaling; ABC-DLBCL IkBa-CBG/CBR reporter, luminescence ratio, 4 h; 340,000 compounds, 0.05% hits; Potency, µM (doses to about 46.1 µM), inactives show top-dose activity change, negative = inhibition, most hits filed as inhibitors; active = well fitted inhibition curve with a large enough effect in the signal ratio, with a control signal flat, not every such curve was filed as active; inconclusive = small, poorly fitted or top-dose-only effect, or effect the other way, or a change in a side signal; the % refers to the signal ratio;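 also: potency is read from the fitted curve at half-maximal effect; plate controls were basal doxycycline-induced cells for no effect and cells given 10 µM MG132 for full effect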
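Doxycycline induced both beetle luciferases in TMD8 lymphoma cells; IKK-driven degradation limits the IkappaBalpha-fused green signal, while red luminescence normalises for cell number and nonspecific effects. Compounds tested up to 46 uM, 4 hrs.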
IL1B secr inh – inflammasome signaling inhibition, IL-1 beta readout. THP-1 LPS/ATP IL-1B secretion, AlphaLISA, 16 h; active compounds read low. activity change, % at 57.5 µM. AID 743279. 360,000 compounds, 4.7% hits; in the data active = activity change below about -50%; inconclusive = mostly about -30% to -49%; also: % is scaled to controls: 0 for no effect and ±100 for the full control effect
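THP-1 cells pretreated 1 hr with compounds (up to 57.5 uM final), then stimulated with LPS (250 ng/mL final) plus ATP (1.25 mM final); secreted IL-1B measured by AlphaLISA after 16 hr, decreased signal indicating inhibition.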
MCF10A rereplic – DNA re-replication induction in MCF 10a cells; MCF 10A DNA re-replication, Hoechst nuclear intensity, 48 h; Potency, µM (titrated, usually from 46.1 µM), for the others: top-dose activity, positive = re-replication, usual class: activators; 350,000 compounds, 2.9% hits; AID 624296; also: potency is read from the fitted curve at half-maximal effect; % of control where 0% means no effect; nearly all actives have a fitted effect of over 50% in size
An asterisk follows results filed as active; ? = inconclusive; . = not tested or not shown; [ ] = another dose, or the depositor's remark. Unless noted, calls follow the shape of the dose curve; as a rule, active = well fitted curve in the direction sought with a large enough effect; inconclusive = small, poorly fitted or top-dose-only effect, or another doubt; inactive = no such curve, though single readings can be large; an effect the other way counts as inactive or inconclusive.

SMILES	SW480 rerep	TDP1 cell noCPT	TDP1 cell CPT	BCR signal inh	IL1B secr inh	MCF10A rereplic
COCCCn1c(=O)c2sccc2n2c(CCCC(=O)NCc3ccccc3OC)nnc12	-2.7%	16.0%	-7.3%	-2.3%	0.0	-1.4%
COc1ccc(C(=O)NCCn2cc(SCc3cc(C)ccc3C)c3ccccc32)cc1	.	?	13µM*	.	.	.
Nc1nc2c(nnn2C2CC(O)C(CO)O2)c(=O)[nH]1 (configuration not stated)	.	?	29.1µM*	.	26.0	.
N#CC1=C(N)N(c2ccccc2)C(c2ccccc2)C1(C#N)C#N (configuration not stated)	-1.6%	14.6µM*	16.4µM*	?	-9.1	?
COc1ccc(-c2ccc(/C=C3\C(=O)N(c4ccccc4)N=C3c3ccccc3)o2)c([N+](=O)[O-])c1	-1.5%	20.6µM*	?	?	4.6	-1.0%
Cc1cccc(NC(=O)C2CCN(C(=O)NCc3ccccc3)CC2)c1C	-5.1%	-8.3%	2.8%	-1.1%	14.0	2.1%
CN(C)S(=O)(=O)c1cccc(NC(=S)N/N=C/C2CC=CCC2)c1 (configuration not stated)	-3.2%	12.7%	-12.3%	0.3%	35.4	-32.9%
O=[N+]([O-])c1ccc(SNc2ccccc2)c([N+](=O)[O-])c1	-1.6%	?	?	.	-8.1	26.7%
CN1CCCC(C)(C(=O)Nc2ccc(-n3cccc3)cc2)C1 (configuration not stated)	.	-15.7%	-17.7%	.	0.0	.
CCOC(=O)c1cc(C#N)c(N2CCNCC2)nc1C(F)(F)F	-1.9%	-9.5%	1.2%	-1.0%	-2.9	1.4%
CCOc1ccccc1-n1c(CN2CCN(C(=O)c3ccco3)CC2)nc2ccccc2c1=O	24.0%	?	?	?	-102.7*	3.66µM*
CCc1ccc(OCC(=O)NNCC(=O)Nc2ccc(OC)cc2)cc1	-0.8%	?	-27.8%	-12.4%	-8.6	-5.8%
COc1ccc(OC)c2c1sc(=NC(=O)C(C)C)n2C	-12.0%	?	23.1µM*	?	22.7	11.4%
O=C(NCCCc1ccccc1)c1ccc(F)cc1	-0.4%	-16.4%	1.2%	-0.7%	-16.1	-1.0%
O=C(NCc1cccc(F)c1)C1CCN(c2nn3cc(-c4ccc(F)cc4)nc3s2)CC1	.	?	-26.3%	.	.	.
Cc1ccc(C)c(CN2CCC(CNC(=O)Cn3ncc4c([nH]c5ccccc54)c3=O)CC2)c1	.	14.6µM*	?	.	.	.
CCCCNC(=O)C1(C)CCCCN1C(=O)c1cc2ccccc2s1 (configuration not stated)	.	14.6µM*	8.2µM*	.	8.0	.
Cc1ccc(C2(c3ccc(C)cc3)NC(=O)N(CC(N)=O)C2=O)cc1	22.7%	8.4%	-3.9%	2.1%	-13.9	-3.9%
COc1cccc(CNC(=O)C2Cc3ccccc3CN2C(C)=O)c1 (configuration not stated)	-3.6%	-27.8%	?	2.4%	36.2	1.3%
Cc1cc(C)c(Cn2c3ccccc3c3cnn(CC(=O)NCCN4CCOCC4)c(=O)c32)c(C)c1	?	?	?	-1.2%	-9.5	?
O=C(NCCCN1CCN(CCCNC(=O)c2cccc(Cl)c2)CC1)c1cccc(Cl)c1	1.1%	?	18.4µM*	-0.1%	-56.5*	?
Cc1ccc(-n2ccnc(NCc3cccs3)c2=O)cc1C	.	13µM*	?	.	.	.
O=C(NCc1ccc2c(c1)OCO2)c1ccc(CSCc2ccc(Cl)cc2)o1	-4.7%	?	?	?	3.3	?
Cc1cc(C)nc(-n2nc(C)cc2NC(=O)CN2CCCC2)n1	-131.9%	-4.1%	-2.3%	1.3%	3.2	4.9%
CCOc1ccccc1NC(=O)CC1Nc2cc(C)c(C)cc2NC1=O (configuration not stated)	?	?	18.4µM*	?	34.9	18.4µM*
SMILES	SW480 rerep	TDP1 cell noCPT	TDP1 cell CPT	BCR signal inh	IL1B secr inh	MCF10A rereplic
CCc1ccc(NC(=O)C(C)OC(=O)/C=C/c2ccc(O)c(OC)c2)cc1 (configuration not stated)	0.5%	?	?	20.6µM*	40.9	21.7%
COc1ccccc1NC(=O)C(=O)c1cn(CC(=O)N2CCOCC2)c2ccccc12	-14.6%	20.6µM*	?	?	-12.5	1.2%
O=C(NC(=S)Nc1ccc(Oc2ccc(Cl)cc2)cc1)c1ccccc1	12.3%	20.6µM*	?	12.3%	11.8	?
CC1(C)Cc2c(ccc3ccccc23)/C(=C/C(=O)N2CCCCC2)N1	?	14.6µM*	16.4µM*	3.7%	-62.5*	?
C[C@H](CO)N1C[C@H](C)[C@@H](CN(C)Cc2ccc(Cl)c(Cl)c2)Oc2c(NC(=O)CCC(F)(F)F)cccc2C1=O	-1.8%	11.6µM*	18.4µM*	?	-69.5*	?
Cc1cc(C)nc(SCC(=O)Nc2ncc(Cc3cccc(Cl)c3)s2)n1	1.2%	18.4µM*	?	2.8%	1.5	?
C=CCCC1(C)C(=O)N(c2ccccc2)c2ccccc21 (configuration not stated)	18.4µM*	?	?	1.3%	16.1	?
O=C(NCC(c1cccs1)S(=O)(=O)c1cccs1)c1ccccc1F (configuration not stated)	.	?	-10.7%	8.7%	.	.
Cc1ccc(-c2ccc(=O)n(CC(=O)NC(C)c3ccccc3)n2)cc1 (configuration not stated)	.	-5.5%	-28.6%	2.9%	.	.
CC1CCN(c2nc3ccc(C(=O)NCCCN4CCCCC4C)cc3s2)CC1 (configuration not stated)	20.6µM*	?	?	?	?	26.5%
CC12CC3(C)CC(C)(C1)CC(C(=O)NC(=S)N1CCCC1)(C2)C3	?	-26.6%	?	17.4%	10.6	24.4%
COC(=O)N/N=C\c1c(C)nn(-c2ccccc2)c1Cl	?	-10.9%	10.3%	?	-16.8	0.3%
CCOC1CCCc2oc(-c3ccc(OC)cc3)c(C(=O)NCCCCO)c21 (configuration not stated)	.	-21.1%	-7.5%	.	-20.1	.
CSc1oc(-c2ccco2)nc1S(=O)(=O)c1ccc(C)cc1	-14.1%	-28.1%	1.8%	-0.8%	-1.8	9.2%
COc1ccc(C2NC(=S)N3C(c4ccc(OC)c(OC)c4)NC(=S)N23)cc1OC (configuration not stated)	.	0.0094µM*	0.006µM*	.	.	.
O=C(NCC1COc2ccccc2O1)c1ccc(NC(=O)C(c2ccccc2)c2ccccc2)cc1 (configuration not stated)	23.1µM*	9.2µM*	18.4µM*	1.1%	8.6	?
